Laboratory results: PubChem BioAssay (NCI)
Compounds without any hit were thinned out: in the full panel of roughly 79,000, 15% have a hit. Active and inactive are the calls of the source. Rule as the data show it: active = growth inhibition above about 70%; inactive = the rest.

Tests used:
[1] = NCI Yeast Anticancer Drug Screen. Data for the rad50 strain (AID 155);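 also: 0% = growth of vehicle-only cultures of the same strain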; settings: S. cerevisiae rad50 strain growth inhibition; at 50.0 µM; hits give high values
How it was run: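 Genetically altered yeast (DNA repair pathway); compound treatment; growth inhibition vs vehicle ctrl.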

[2] = NCI Yeast Anticancer Drug Screen. Data for the mec2-1 strain (AID 157); settings: S. cerevisiae mec2-1 strain, at 50.0 µM, hits give high values
How it was run: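 Each compound was tested on mec2-1 yeast, a strain altered in DNA damage repair or cell cycle control. Growth inhibition is reported relative to vehicle.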

[3] = NCI Yeast Anticancer Drug Screen. Data for the sgs1 mgt1 strain (AID 161);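 also: 0% = growth of cultures given vehicle only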; settings: S. cerevisiae sgs1 mgt1 strain, at 50.0 µM, hits give high values
How it was run: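 Read-out: growth inhibition vs vehicle controls. Cells: mutant yeast strain deficient in DNA damage repair.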

[4] = NCI Yeast Anticancer Drug Screen. Data for the cln2 rad14 strain (AID 165);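 also: 0% = growth equal to vehicle treated cultures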; settings: S. cerevisiae cln2 rad14 strain, at 50.0 µM, hits give high values
How it was run: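 Test compounds were added to cln2 rad14 yeast cultures; inhibition of growth was then determined by comparison with vehicle treatment.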

[5] = NCI Yeast Anticancer Drug Screen. Data for the bub3 strain (AID 167); settings: S. cerevisiae bub3 mutant strain, at 50.0 µM, hits give high values
How it was run: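 Yeast carrying a defined mutation is treated with each compound, and growth is compared with that of vehicle-exposed cells to give inhibition.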

[6] = NCI Yeast Anticancer Drug Screen. Data for the mlh1 rad18 strain (AID 175); settings: S. cerevisiae mlh1 rad18 strain growth inhibition; at 50.0 µM; hits give high values
How it was run: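 Inhibition values reflect reduced growth of mutant yeast versus vehicle-treated controls following compound exposure; the mutations affect DNA damage repair.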

Measured: growth inhibition

C=CCC(C)C(=O)NNC(=O)C(C)CC=C (centres undefined)
inactive: [1] -11.8% | [2] -9.15% | [3] -1.85% | [4] -13.3% | [5] -12.2% | [6] 11.8%

CN(C(=O)CCC(=O)O)c1ccccc1C(=O)O
inactive: [1] 0.2% | [2] -2.35% | [3] 11% | [4] -5.75% | [5] 0.85% | [6] -15.9%

CN(C)C(=S)/N=c1\ss/c(=N\C(=S)N(C)C)n1C1CCCCC1
inactive: [1] 15% | [2] 9.35% | [3] 13.4% | [4] -23.1% | [5] -18.6% | [6] 22.2%

CC(=O)Oc1nnc(OC(C)=O)c2cc(N)ccc12
inactive: [1] -13.3% | [2] -18.3% | [3] 4.45% | [4] -1.2% | [5] 9.9% | [6] 0.75%

CC(=O)c1ccc2c(Br)ccc3c2c1CC3
inactive: [1] 12.3% | [2] 10.3% | [3] 4.25% | [4] 10.4% | [5] 16.1% | [6] 9.55%

O=C(OCC(O)C(O)C(O)C(O)COC(=O)c1ccccc1)c1ccccc1 (centres undefined) (tested in a mixture with another compound)
inactive: [1] -0.9% | [2] 3.6% | [3] -0.75% | [4] -29.6% | [5] 0.85% | [6] 12.2%

BrCCCCCOc1ccc(-c2c3ccccc3c(-c3ccc(OCCCCCBr)cc3)c3ccccc23)cc1
inactive: [1] 11.4% | [2] 18.1% | [3] 12.8% | [4] 0.05% | [5] -12.9% | [6] 12.8%

O=C1OC(/C=C/c2ccccc2)=NC/1=C\c1ccccc1O
inactive: [1] 16.1% | [2] 8.6% | [3] 20% | [4] 23.4% | [5] 0.7% | [6] 6.6%

CC1(C)N=C(/C(Cl)=[N+](/[O-])C(=O)c2ccc(F)cc2)C(C)(C)N1O
inactive: [1] -15.5% | [2] -35.3% | [3] -27.2% | [4] 16.7% | [5] -25.8% | [6] -25.9%

CCOC(=O)NC(Nc1cc(Cl)ccc1OC)(C(F)(F)F)C(F)(F)F
inactive: [1] 2.5% | [2] -10.5% | [3] -26.1% | [4] 9.65% | [5] 6.85% | [6] -5.2%

CCCCCCCCCCCCCCCCc1c(C(=O)OC)nc(NN)[nH]c1=O
inactive: [1] -6.3% | [2] 5.2% | [3] -26.5% | [4] -2.85% | [5] 2.1% | [6] -12.8%

NC(=O)NCP(=O)(CNC(N)=O)CNC(N)=O
inactive: [1] -20% | [2] -7.3% | [3] -4.25% | [4] -20.4% | [5] 32.8% | [6] 4.95%

c1ccc(C(Sc2ncnc3nc[nH]c23)c2ccccc2)cc1
inactive: [1] 15% | [2] 13.2% | [3] -3.85% | [4] -22.5% | [5] 18.1% | [6] 0.1%

Oc1c(Cl)cccc1CN1CCOCC1
inactive: [1] 26.1% | [2] 6.15% | [3] 30.5% | [4] 25.1% | [5] -9.35% | [6] 33%

NC1c2c(Br)sc(N3CCCC3)c2C(=O)C1O (centres undefined)
inactive: [1] 8.05% | [2] -3.5% | [3] -5.25% | [4] -5.35% | [5] -16.4% | [6] -30.3%

COC(=O)c1cc(/C=C/C(=O)Cc2ccccc2)cn1S(=O)(=O)c1ccccc1
inactive: [1] -6.3% | [2] -9.6% | [3] -13.5% | [4] -23.9% | [5] 1.5% | [6] 1.9%

CC(C)(C)c1cc[n+](C[n+]2ccc(C(C)(C)C)cc2)cc1
inactive: [1] 4.8% | [2] -12.2% | [3] -0.45% | [4] -13.4% | [5] -22.9% | [6] -5%

CCN(CC)CCCC(C)n1c(-c2ccc(OC)cc2)nc2cc(Cl)ccc21 (centres undefined)
inactive: [1] -0.65% | [2] 8.5% | [3] 26.9% | [4] 10.1% | [5] 6.55% | [6] 4.6%

O=C1C2=C(c3ccccc31)C(c1ccc(F)cc1)N1C(=O)CCSC1=N2 (centres undefined)
inactive: [1] 45.1% | [2] 19.1% | [3] 63% | [4] 40.1% | [5] 48.6% | [6] 56.1%
